# Compound activity (PubChem)
# KAT2A inh – GCN5L2 (KAT2A) acetyltransferase inhibition. Q92830. GCN5L2 HAT assay, ThioGlo1 CoA-SH fluorescence. Potency, µM (doses to about 58.9 µM), actives largely listed as inhibitors. 390,000 compounds, 0.21% hits
#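 qHTS, 1536-well. 20nM enzyme, pH 7.5 HEPES/EDTA/Tween-20 buffer; 15 min compound preinc., RT. Start: 75uM H3(1-25), 70uM AcCoA, 50uM ThioGlo1. Read Ex340/Em540 at t=0 (autofluorescence flag) and t=20 min.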
# VDR inh – blocks the human vitamin D receptor; P11473; VDR-SRC2-3 peptide fluorescence polarization, 2 h; Potency, µM, hits mostly inhibitors; 400,000 compounds, 0.93% hits
#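 VDR–SRC2-3 interaction, FP format. Cmpds 23 nl via pintool, brief spin, 2 h ambient incubation.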
# TrxR1 inh – rat TrxR1 inhibition; AID 588453; Potency, µM (top dose mostly 114 µM), usual class: inhibitors; 390,000 compounds, 1% hits; recombinant rTrxR1, NADPH fluorescence consumption, selenite substrate; O89049; also: nearly all actives have a fitted effect of over 65% in size
#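 Rat TrxR1 (90 nM in the dispensed reagent) was pre-reduced with 400 uM NADPH for 5 min at room temperature, then incubated with compound for 15 min. After 400 uM selenite was added, NADPH fluorescence (Ex 340/Em 450 nm) was followed for 8 min.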
# TrxR1 substrate – substrates of rat thioredoxin reductase 1 | O89049 | purified TrxR1 substrate turnover, NADPH consumption readout | Potency, µM (series often up to 114 µM) | 390,000 compounds, 0.01% hits; also: nearly all actives have a fitted effect of over 50% in size
#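 Rat TrxR1, dispensed at 90 nM, was prereduced with 400 uM NADPH (final) for 5 min at ~22 deg C, then incubated with compound 15 min before 400 uM selenite. A first-read NADPH fluorescence drop versus no-compound background flagged substrates.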
# Hits are given with their value; i = inactive; ? = inconclusive; nt = no result given; ! = repeats disagree; [ ] = remark or other dose. Compounds with a hit are over-represented: about 1.8% of the library has one in this group of screens. Calls follow the shape of the dose curve; as a rule, active = well fitted curve in the direction sought with a large enough effect; inconclusive = small, poorly fitted or top-dose-only effect, or another doubt; inactive = no such curve, though single readings can be large; an effect the other way counts as inactive or inconclusive.
SMILES,KAT2A inh,VDR inh,TrxR1 inh,TrxR1 substrate
N[C@@H]1C(O)OC(CO)C(O)C1O (some centres not stated),i,i,nt,nt
O=C1S/C(=C/c2ccc(N3CCOCC3)o2)C(=O)N1Cc1c(F)cccc1Cl,i,79.4µM,8.91µM,i
CCOC(=O)C(CS)NCCN[C@@H](CS)C(=O)OCC (some centres not stated),20µM,28.2µM,nt,nt
CC(=O)OCC1OC(Oc2cc(OC(C)=O)c3c(=O)cc(-c4ccc(OC(C)=O)cc4)oc3c2)[C@@H](OC(C)=O)C(OC(C)=O)C1OC(C)=O (some centres not stated),i,i,nt,nt
NC(=O)N/N=C\c1ccc([N+](=O)[O-])o1,i,i,nt,nt
CN(C)S(=O)(=O)c1cccc(-n2sc3ccccc3c2=O)c1,1.58µM,31.6µM,i,i
CCOc1ccc(C2CC(=O)Nc3c2c(=O)nc(SCc2ccccc2C)n3C)cc1OC (configuration not stated),i,i,?,i
N#Cc1ccccc1CSc1nnc(-c2ccc(Br)cc2)o1,i,i,i,i
CC(=O)Nc1n[nH]c(=S)s1,nt,50.1µM,i,i
Clc1ccc(CCNC(c2nnc(-c3ccccc3)o2)c2ccccc2Cl)cc1 (configuration not stated),i,i,i,i
O=C1/C(=C/c2ccc(O)cc2)COc2ccccc21,i,?,i,i
O=C(Cn1c(=O)nc(-c2ccccc2)c2ccccc21)NCc1ccc(Cl)cc1,i,i,i,i
O=C(NC1CCCCCC1)C1CCC(CNS(=O)(=O)c2cccc3cccnc23)CC1 (configuration not stated),nt,nt,i,i
CCOC(=O)C1CCN(Cc2ccc(O)c3ncccc23)CC1,i,i,7.1µM,i
O=S(=O)(NCCc1csc(-c2ccc(F)cc2)n1)c1ccc(Cl)cc1,i,i,i,i
CCOc1ccc(C(=O)NC2C(=O)N3C(C(=O)O)=C(COC(C)=O)CSC23)cc1OCC (configuration not stated),i,?,56.2µM,i
CC(C)N1C(=O)CC(Nc2ccc(N3CCOCC3)cc2)C1=O (configuration not stated),i,i,?,i
Cc1cc(NC2CCCCC2)nc(-n2nc(C)cc2C)n1,i,i,i,i
O=C1CCC[C@@H]2CC(N(Cc3cc4ccccc4s3)c3ccccc3)C[C@@H]3CCN1[C@H]23 (some centres not stated),nt,nt,i,i
Oc1c(C(c2ccccn2)N2CCC(Cc3ccccc3)CC2)cc(Cl)c2cccnc12 (configuration not stated),i,?,i,i
O=C(CSc1nnc(C2CCCCC2)n1Cc1ccccc1)NCc1ccco1,i,?,44.7µM,i
CCCCCCCCCC[n+]1cccc2cc(Cl)ccc21,nt,nt,i,i[0.0914 µM]
Cc1ccnc(SCc2cc(=O)c(OC(=O)c3ccc(S(=O)(=O)N4CCCC4)cc3)co2)n1,i,?,28µM,i
CC(=O)OCC1=C(C(=O)O)N2C(=O)C(NC(=O)c3ccc(COc4c(C)cccc4Cl)o3)C2SC1 (configuration not stated),?,15.8µM,?,i
COc1ccc(-n2nnnc2SCC(=O)N2CCN(C(=O)c3ccco3)CC2)cc1OC,i,i,i,i
SMILES,KAT2A inh,VDR inh,TrxR1 inh,TrxR1 substrate
N=C1/C(=C\c2ccc(-c3cc(Cl)cc(Cl)c3)o2)C(=O)N=C2SC=C(c3ccccc3)N12,i,i,i,i
N#C/C(=C\c1cccs1)C(=O)NCc1ccccc1,i,44.7µM,i,i
COc1ccc(/C=C(\C#N)C(=O)Nc2cc(S(=O)(=O)N3CCOCC3)ccc2N2CCCC2)cc1,i,35µM,i,i
Cc1c(C)c2cc(Cl)c(O)c(CN3CCN(C)CC3)c2oc1=O,25µM,i,i,i
CCOC(=O)CSc1[nH]c2cc(OC)ccc2c1[N+](=O)[O-],i,?,i,i
CCOc1ccc2nc(N3CCCC(C(=O)NCCc4ccc(OCC)c(OCC)c4)C3)sc2c1 (configuration not stated),i,i,i,i
c1nc(NC2CC2)c2cc(-c3ccoc3)ccc2n1,i,40µM,nt,nt
CN1CCN(c2nc(-c3ccc(Cl)s3)cs2)CC1,i,i,i,i[11.4 µM]
CC(C)(C)n1ncc2c(=O)n(Cc3c(F)ccc(F)c3Cl)cnc21,nt,nt,i,i
O=C(O)CCNc1cc(N2CCN(C(=O)c3ccco3)CC2)c2noc3c2c1C(=O)c1ccccc1-3,i,?,35.5µM,i
CC(=O)N1/C(=C/c2ccc(N(C)C)cc2)C(=O)c2ccccc21,i,31.6µM,39.8µM,i
O=C(O)COc1cccc2c1CCC=C2CCO/N=C(\c1ccccc1)c1cccnc1,i,50.1µM,nt,nt
O=C(COC(=O)/C=C/c1ccco1)Nc1cc(S(=O)(=O)N2CCOCC2)ccc1Cl,i,i,35µM,i
COc1ccccc1NS(=O)(=O)c1cc(NC(=S)NCCN2CCOCC2)ccc1N1CCOCC1,i,79µM,i,i
NCCCS(=O)(=O)O,i,i,10.6µM!,i
CCc1ccc2oc(-c3ccc(OC)cc3)cc(=Nc3cccc(C(=O)O)c3)c2c1,i,79µM,i,i
COc1ccc(OC)c(/C=C2\C=Cc3ccccc32)c1,nt,nt,5.6µM,i
Cc1ccc(-c2nnc3ccc(SCC(=O)OCc4ccccc4)nn23)cc1,nt,i,i,i
OC(CN1CCN(C(c2ccccc2)c2ccccc2)CC1)c1ccc(Br)cc1 (configuration not stated),i,i,i,i
Cc1cc2c(cc(C(=O)OCC(=O)NCc3ccco3)n2C)s1,i,i,i,i
Cc1cc(C)c(C)c(S(=O)(=O)ON2C(=O)c3ccccc3C2=O)c1C,i,22.4µM,1.26µM,i
Oc1cccc(O)c1O,i,79µM,nt,nt
NC(=O)c1cc[n+](CC2=C(C(=O)O)N3C(=O)[C@@H](NC(=O)[C@@H](c4ccccc4)S(=O)(=O)[O-])[C@H]3SC2)cc1,i,?,44.7µM,i
O=C(c1ccncc1)N1CCC2(CCCN(c3cccc(-c4ccccc4)c3)C2)CC1,i,44.7µM,nt,nt
CCN(CC)S(=O)(=O)c1ccc(N2CCCCC2)c(NC(=O)/C(C#N)=C/c2ccc(OC)cc2)c1,i,i,i,i
SMILES,KAT2A inh,VDR inh,TrxR1 inh,TrxR1 substrate
O=C(O)/C=C/C(=O)Nc1ccc(Oc2ncnc3cc(Cl)ccc23)nc1,i,i,56.2µM,i
C#CCOCCOCCOCCNc1nc(N2CCN(C(=O)[C@H](CCCCN)n3cc([C@@H](N)[C@H](C)CC)nn3)CC2)nc(N2CCN(C(=O)[C@H](CCC(=O)O)n3cc([C@@H](N)CCCCN)nn3)CC2)n1,i,i,?,i
CN(C)S(=O)(=O)c1cccc(C(=O)Nc2cc(S(=O)(=O)N3CCOCC3)ccc2N2CCCC2)c1,nt,45µM,i,i
C#CCOCCOCCOCCNc1nc(N2CCN(C(=O)C([C@@H](C)CC)n3cc(C(N)COC(=O)C(F)(F)F)nn3)CC2)nc(N2CCN(C(=O)[C@H](CCCCN)n3cc(C(N)[C@H](C)CC)nn3)CC2)n1 (some centres not stated),nt,i,50µM,i
O=C(c1cnccn1)N1CCC2(CCCN(c3ccc(-c4ccccc4)cc3)C2)CC1,i,?,nt,nt
Cc1cccc(C)c1OCC(=O)N/N=C/c1ccc2c(c1)OCO2,12.6µM,i,i,i
